The target of assay [1] is Myc proto-oncogene protein (Homo sapiens) (UniProt P01106). In words: ATG_Myc_CIS: Attagene CIS-FACTORIAL HepG2 Assay for human Myelocytomatosis (Myc) Proto-Oncogene Transcription Factor (AID 2282990). The conditions noted are these: HepG2, Attagene cis-reporter transcription factor activity; actives raise or lower the signal. An outline of the steps:
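Fluorescence intensity of reporter-specific cDNA fragments, separated by capillary electrophoresis, gives the signal. Transfected HepG2 cells carrying cis-promoter reporter constructs are incubated with compound for 24 h; DMSO serves as baseline.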

Assay [2] is described as follows: ATG_NF_kB_CIS: Attagene CIS-FACTORIAL HepG2 Assay for human Nuclear Factor Kappa B (NF-kB) (AID 2282991). The conditions noted are these: HepG2 Attagene cis-factorial NF-kB reporter mRNA; actives raise or lower the signal. An outline of the steps:
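HepG2 cells transiently transfected with multiplexed cis-element reporter units measuring endogenous transcription factor activity; reporter mRNA read 24 h after dosing by RT-PCR, fluorescent labelling, HpaI digestion and capillary electrophoresis. Bidirectional fit against DMSO baseline.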

Assay [3] is described as follows: ATG_NRF2_ARE_CIS: Attagene CIS-FACTORIAL HepG2 Assay for human Nuclear Factor Erythroid 2 Related Factor 2 (NFR2) response to Antioxidant Response Elements (ARE) (AID 2282992).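 On AC50: reporter mRNA level measured by RT-PCR and capillary electrophoresis fluorescence.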 The conditions noted are these: HepG2 Attagene ARE/NRF2 reporter, transcription factor activity; actives raise or lower the signal. In short, it runs like this: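 Endogenous transcription factor activity in human liver HepG2 cells is tracked via a cis-element-driven reporter within a multiplexed set. mRNA induction is read by RT-PCR and capillary electrophoresis after 24 h, with DMSO as baseline.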

Assay [4] can be described thus: ATG_Oct_MLP_CIS: Attagene CIS-FACTORIAL HepG2 Assay for human Octamer-Binding Transcription Factor (Oct) (AID 2282993). The conditions noted are these: HepG2 Attagene cis-factorial Oct reporter, mRNA; actives raise or lower the signal. An outline of the steps:
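Using HepG2 cells bearing transfected cis-reporter constructs, mRNA induction was read after 24 h by fluorescent RT-PCR and capillary electrophoresis, with DMSO defining baseline for gain- or loss-of-signal fits.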

For assay [5], the target named is Cellular tumor antigen p53 (Homo sapiens) (UniProt P04637). In words: ATG_p53_CIS: Attagene CIS-FACTORIAL HepG2 Assay for human p53 Transcription Factor (AID 2282994). The conditions noted are these: HepG2 p53 cis-element reporter, Attagene mRNA; actives raise or lower the signal. An outline of the steps:
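Steps: transfect HepG2 with multiplexed cis reporter constructs; dose chemicals 24 h; extract RNA, reverse-transcribe, PCR-amplify reporter sequences; FAM-label, HpaI-digest, resolve fragments by CE. Activity fitted both directions relative to DMSO.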

Assay [6] concerns the target human Peroxisome Proliferator-activated Receptor alpha (PPARa), PPARA (gene 5465) (UniProt Q07869). In words: ATG_PPARa_TRANS: Attagene TRANS-FACTORIAL HepG2 Assay for human Peroxisome Proliferator-activated Receptor alpha (PPARa) (AID 2283001; active means hit-call score of the fitted dose curve at least 0.9, where 1 is the maximum). In short, it runs like this: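 Transient HepG2 transfection, GAL4-UAS reporters, NR-Gal4 chimeras; 24 h compound exposure. Readout: reporter transcripts by RT-PCR, 6-FAM primer extension, HpaI digest, capillary electrophoresis. Positive direction vs DMSO baseline.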

Assay [7] has as its target human Peroxisome Proliferator-activated Receptor delta (PPARd), PPARD (gene 5467) (UniProt Q03181). In words: ATG_PPARd_TRANS: Attagene TRANS-FACTORIAL HepG2 Assay for human Peroxisome Proliferator-activated Receptor delta (PPARd) (AID 2283002; active means hit-call score of the fitted dose curve at least 0.9, where 1 is the maximum). An outline of the steps: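 Fluorescence from capillary electrophoresis of labelled RT-PCR reporter fragments gives the signal; DMSO sets baseline. Cells: HepG2 transiently carrying GAL4-UAS reporter units plus chimeric nuclear receptor-Gal4 proteins, exposed to chemicals for 24 h.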

In assay [8] the target is Retinoic acid receptor alpha (Homo sapiens) (UniProt P10276). Put plainly: ATG_RARa_TRANS: Attagene TRANS-FACTORIAL HepG2 Assay for human Retinoic Acid Receptor alpha (RARa) (AID 2283005; active means hit-call score of the fitted dose curve at least 0.9, where 1 is the maximum). An outline of the steps: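 HepG2 transiently transfected with multiplex GAL4-UAS reporter units including a human RARa–GAL4 chimera; 24 h compound exposure. Reporter mRNA quantified by RT-PCR, 6-FAM labeling and capillary electrophoresis; gain of signal versus DMSO.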
Sequence of Retinoic acid receptor alpha (Homo sapiens) (P10276 whole entry, looked up, the tested form may be a part): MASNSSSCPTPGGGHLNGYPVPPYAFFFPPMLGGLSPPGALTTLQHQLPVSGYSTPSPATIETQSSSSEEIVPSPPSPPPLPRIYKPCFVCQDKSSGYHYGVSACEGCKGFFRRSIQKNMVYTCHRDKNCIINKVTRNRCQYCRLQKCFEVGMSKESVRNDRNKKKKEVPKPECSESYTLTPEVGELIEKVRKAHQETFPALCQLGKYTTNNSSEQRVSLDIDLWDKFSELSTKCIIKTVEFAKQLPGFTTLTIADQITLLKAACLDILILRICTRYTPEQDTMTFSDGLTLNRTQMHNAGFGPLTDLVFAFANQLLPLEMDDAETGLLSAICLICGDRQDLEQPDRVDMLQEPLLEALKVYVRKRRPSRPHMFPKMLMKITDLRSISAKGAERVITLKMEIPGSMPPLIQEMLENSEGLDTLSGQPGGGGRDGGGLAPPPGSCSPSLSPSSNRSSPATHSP

Assay [9] has as its target Peroxisome proliferator-activated receptor gamma (Homo sapiens) (UniProt P37231). In words: ATG_PPARg_TRANS: Attagene TRANS-FACTORIAL HepG2 Assay for human Peroxisome Proliferator-activated Receptor-gamma (PPARg) (AID 2283007; active means hit-call score of the fitted dose curve at least 0.9, where 1 is the maximum). In short, it runs like this: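 HepG2 cells transiently transfected with multiplexed GAL4-UAS reporter units and exogenous chimeric NR-Gal4 proteins; reporter mRNA quantified after 24 h compound exposure by RT-PCR, fluorescent labelling, HpaI digestion and capillary electrophoresis; gain-of-signal fitted versus DMSO baseline.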

The target in assay [10] is human Retinoic Acid Receptor gamma (RARg), RARG (gene 5916) (UniProt P13631). Put plainly: ATG_RARg_TRANS: Attagene TRANS-FACTORIAL HepG2 Assay for human Retinoic Acid Receptor gamma (RARg) (AID 2283009; active means hit-call score of the fitted dose curve at least 0.9, where 1 is the maximum). In short, it runs like this: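 Readout: reporter transcript levels via RT-PCR, 6-FAM primer-extension labelling, HpaI digestion and capillary electrophoresis. Cells: HepG2 carrying transfected RARg-GAL4 chimera plus UAS reporter set. Dosing 24 h; DMSO negative control.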
Sequence of human Retinoic Acid Receptor gamma (RARg), RARG (gene 5916) (P13631 whole entry, looked up, the tested form may be a part): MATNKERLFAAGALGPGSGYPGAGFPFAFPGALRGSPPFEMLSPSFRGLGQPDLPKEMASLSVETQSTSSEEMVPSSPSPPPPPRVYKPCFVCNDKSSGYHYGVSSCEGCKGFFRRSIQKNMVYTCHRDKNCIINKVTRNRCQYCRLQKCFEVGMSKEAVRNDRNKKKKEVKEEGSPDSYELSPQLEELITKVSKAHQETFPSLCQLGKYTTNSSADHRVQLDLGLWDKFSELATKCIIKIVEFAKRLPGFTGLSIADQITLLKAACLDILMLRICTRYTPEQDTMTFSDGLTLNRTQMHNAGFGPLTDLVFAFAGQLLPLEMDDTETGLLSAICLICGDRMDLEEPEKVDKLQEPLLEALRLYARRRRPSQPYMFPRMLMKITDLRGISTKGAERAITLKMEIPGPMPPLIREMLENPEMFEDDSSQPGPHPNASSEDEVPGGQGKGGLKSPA

The target in assay [11] is human RAR-related Orphan Receptor beta (RORb), RORB (gene 6096) (UniProt Q92753). In words: ATG_RORb_TRANS: Attagene TRANS-FACTORIAL HepG2 Assay for human RAR-related Orphan Receptor beta (RORb) (AID 2283010; active means hit-call score of the fitted dose curve at least 0.9, where 1 is the maximum). An outline of the steps:
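HepG2, transient MRTU transfection (GAL4-UAS reporters, exogenous NR-Gal4 chimeras); 24 h compound exposure; total RNA → RT-PCR → 6-FAM primer extension → HpaI digest → CE fluorescence. Positive direction vs DMSO baseline.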

The target of assay [12] is Nuclear receptor subfamily 1 group I member 2 (Homo sapiens) (UniProt O75469). Put plainly: ATG_PXR_TRANS: Attagene TRANS-FACTORIAL HepG2 Assay for human Pregnane X Receptor (PXR) (AID 2283008; active means hit-call score of the fitted dose curve at least 0.9, where 1 is the maximum). An outline of the steps: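 HepG2 transfected (FuGene 6) with GAL4-UAS reporter units + PXR-Gal4 chimera; dosed 24 h. Total RNA → oligo(dT) RT → PCR → 6-FAM primer extension → HpaI cut → CE. Gain-of-signal vs DMSO.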
Sequence of Nuclear receptor subfamily 1 group I member 2 (Homo sapiens) (O75469 whole entry, looked up, the tested form may be a part): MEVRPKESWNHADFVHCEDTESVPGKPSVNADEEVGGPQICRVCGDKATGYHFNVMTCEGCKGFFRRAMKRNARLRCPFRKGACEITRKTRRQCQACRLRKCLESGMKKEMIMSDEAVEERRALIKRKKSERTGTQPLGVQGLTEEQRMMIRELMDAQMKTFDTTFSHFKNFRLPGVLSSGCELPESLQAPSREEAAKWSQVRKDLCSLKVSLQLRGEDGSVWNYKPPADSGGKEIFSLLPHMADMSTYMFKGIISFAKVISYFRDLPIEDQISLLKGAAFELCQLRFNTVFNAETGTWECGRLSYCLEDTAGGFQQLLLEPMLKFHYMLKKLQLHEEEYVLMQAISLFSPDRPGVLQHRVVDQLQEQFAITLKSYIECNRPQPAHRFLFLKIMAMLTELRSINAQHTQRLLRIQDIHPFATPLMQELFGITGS

For assay [13], the target named is human Retinoic Acid Receptor beta (RARb), RARB (gene 5915) (UniProt P10826). In words: ATG_RARb_TRANS: Attagene TRANS-FACTORIAL HepG2 Assay for human Retinoic Acid Receptor beta (AID 2283004; active means hit-call score of the fitted dose curve at least 0.9, where 1 is the maximum). In short, it runs like this: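 Fluorescent capillary-electrophoresis detection of GAL4-UAS reporter mRNA defines the endpoint, with induction over DMSO-treated wells scored as activity. Transiently transfected human hepatoma HepG2 cells expressing exogenous NR–Gal4 proteins are exposed to test chemicals for 24 h.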
Sequence of human Retinoic Acid Receptor beta (RARb), RARB (gene 5915) (P10826 whole entry, looked up, the tested form may be a part): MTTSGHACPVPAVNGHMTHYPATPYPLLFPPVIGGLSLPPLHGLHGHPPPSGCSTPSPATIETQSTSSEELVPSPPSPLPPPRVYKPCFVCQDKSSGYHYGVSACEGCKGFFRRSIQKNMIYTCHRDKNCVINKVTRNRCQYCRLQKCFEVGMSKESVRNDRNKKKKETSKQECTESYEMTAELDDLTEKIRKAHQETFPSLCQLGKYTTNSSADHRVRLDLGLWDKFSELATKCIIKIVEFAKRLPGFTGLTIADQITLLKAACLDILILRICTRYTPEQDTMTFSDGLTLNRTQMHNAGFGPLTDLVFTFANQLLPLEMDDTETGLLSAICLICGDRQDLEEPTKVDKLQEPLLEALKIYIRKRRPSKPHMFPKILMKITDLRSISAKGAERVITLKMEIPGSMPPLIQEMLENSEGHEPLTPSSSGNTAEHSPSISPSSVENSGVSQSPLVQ

A short description of assay [14]: BSK_3C_TissueFactor: BioMAP Diversity Plus: 3C Assay for Tissue Factor Biomarker Activity (AID 2282997). The conditions noted are these: BioMAP 3C HUVEC, tissue factor biomarker readout; actives raise or lower the signal. An outline of the steps: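 In this endothelial system, HUVEC are treated for 24 h and Tissue Factor is assessed by ELISA, normalised to DMSO.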

Assay [15] in a line: BSK_3C_uPAR: BioMAP Diversity Plus: 3C Assay for Urokinase-type plasminogen activator receptor (uPAR) Biomarker Activity (AID 2282998). The conditions noted are these: BioMAP 3C HUVEC, uPAR biomarker ELISA; actives raise or lower the signal. In short, it runs like this:
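In this endothelial cell-based assay, human umbilical vein primary cells were treated with chemicals and harvested at 24 h. uPAR was quantified using ELISA, with gains or losses fitted relative to DMSO controls.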

The nature of assay [16]: BSK_3C_VCAM1: BioMAP Diversity Plus: 3C Assay for Vascular cell adhesion molecule 1 (VCAM1) Biomarker Activity (AID 2282999). The conditions noted are these: BioMAP 3C HUVEC, VCAM1 ELISA, cytokine-stimulated; actives raise or lower the signal. In short, it runs like this: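 HUVEC primary cells, 24 h compound exposure; VCAM-1 by ELISA; gain/loss of signal fitted bidirectionally vs DMSO baseline.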

A short description of assay [17]: BSK_4H_Eotaxin3: BioMAP Diversity Plus: 4H Assay for Eotaxin 3 Biomarker Activity (AID 2283000). The conditions noted are these: primary human endothelial cells (HUVEC); actives raise or lower the signal. In short, it runs like this: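 ELISA quantitation of CCL26 (Eotaxin-3) protein from chemically dosed human vascular endothelial cells at 24 h; increases and decreases both scored relative to DMSO-treated baseline.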

Read-out in assay [18]: Intercellular Adhesion Molecule 1 (ICAM1), ICAM1 (gene 3383)
In words: BSK_3C_ICAM1: BioMAP Diversity Plus: 3C Assay for Intercellular Adhesion Molecule 1 (ICAM1) Biomarker Activity (AID 2283003). The conditions noted are these: primary human endothelial cells (HUVEC); actives raise or lower the signal. In short, it runs like this: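 ELISA read-out of ICAM-1; HUVEC (primary human), 3C system, 24 h post-dosing; bidirectional fit vs DMSO baseline.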

Assay [19] is described as follows: BSK_3C_Proliferation: Cell Proliferation Assessment in the BioMAP Diversity Plus: 3C Assay (AID 2283006).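 Further: potency may reflect either rise or fall in cell number versus DMSO.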 The conditions noted are these: primary human endothelial cells (HUVEC). In short, it runs like this:
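HUVEC, sub-confluent; 48 h chemical exposure; 10% TCA fix, 0.1% SRB stain, A560 total protein. Gain or loss of signal fitted both directions vs DMSO control.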

For assay [20], the target named is human RAR-related Orphan Receptor gamma (RORg), RORC (gene 6097) (UniProt P51449). Put plainly: ATG_RORg_TRANS: Attagene TRANS-FACTORIAL HepG2 Assay for human RAR-related Orphan Receptor gamma (RORg) (AID 2283011; active means hit-call score of the fitted dose curve at least 0.9, where 1 is the maximum). An outline of the steps:
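Chimeric RORg-Gal4 transactivation in transfected HepG2; 24 h exposure; RT-PCR/capillary electrophoresis readout of reporter mRNA, DMSO baseline.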

Results filed as inconclusive are left out. Active and inactive are the calls of the source. How the source made its calls, unless noted: active means hit-call score of the fitted dose curve at least 0.9, where 1 is the maximum; inactive means score below 0.9.

Sequence of human Peroxisome Proliferator-activated Receptor alpha (PPARa), PPARA (gene 5465) (Q07869 whole entry, looked up, the tested form may be a part): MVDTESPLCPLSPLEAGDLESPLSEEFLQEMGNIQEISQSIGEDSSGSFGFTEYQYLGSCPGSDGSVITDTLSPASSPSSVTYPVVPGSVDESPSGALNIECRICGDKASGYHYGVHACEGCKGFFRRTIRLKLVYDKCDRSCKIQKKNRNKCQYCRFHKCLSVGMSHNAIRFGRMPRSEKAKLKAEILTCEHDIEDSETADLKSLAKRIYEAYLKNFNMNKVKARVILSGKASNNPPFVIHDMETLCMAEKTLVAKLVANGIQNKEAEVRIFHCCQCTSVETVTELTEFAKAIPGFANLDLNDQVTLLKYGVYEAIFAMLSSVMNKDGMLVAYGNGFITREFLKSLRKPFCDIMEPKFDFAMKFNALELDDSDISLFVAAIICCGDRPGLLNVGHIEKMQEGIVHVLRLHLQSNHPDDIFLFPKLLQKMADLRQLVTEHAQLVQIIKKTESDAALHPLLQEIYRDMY
Sequence of Cellular tumor antigen p53 (Homo sapiens) (P04637 whole entry, looked up, the tested form may be a part): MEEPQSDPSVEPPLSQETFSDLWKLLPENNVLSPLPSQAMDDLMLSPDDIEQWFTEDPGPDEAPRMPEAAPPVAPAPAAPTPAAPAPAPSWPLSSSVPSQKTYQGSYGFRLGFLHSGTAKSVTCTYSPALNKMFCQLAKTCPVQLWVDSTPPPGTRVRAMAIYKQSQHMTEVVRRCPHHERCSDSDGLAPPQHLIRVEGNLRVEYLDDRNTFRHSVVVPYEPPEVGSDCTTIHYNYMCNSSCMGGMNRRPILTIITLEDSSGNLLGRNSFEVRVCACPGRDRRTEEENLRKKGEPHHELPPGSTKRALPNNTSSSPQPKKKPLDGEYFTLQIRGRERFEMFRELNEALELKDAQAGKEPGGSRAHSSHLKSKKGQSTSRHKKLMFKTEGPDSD
Sequence of Peroxisome proliferator-activated receptor gamma (Homo sapiens) (P37231 whole entry, looked up, the tested form may be a part): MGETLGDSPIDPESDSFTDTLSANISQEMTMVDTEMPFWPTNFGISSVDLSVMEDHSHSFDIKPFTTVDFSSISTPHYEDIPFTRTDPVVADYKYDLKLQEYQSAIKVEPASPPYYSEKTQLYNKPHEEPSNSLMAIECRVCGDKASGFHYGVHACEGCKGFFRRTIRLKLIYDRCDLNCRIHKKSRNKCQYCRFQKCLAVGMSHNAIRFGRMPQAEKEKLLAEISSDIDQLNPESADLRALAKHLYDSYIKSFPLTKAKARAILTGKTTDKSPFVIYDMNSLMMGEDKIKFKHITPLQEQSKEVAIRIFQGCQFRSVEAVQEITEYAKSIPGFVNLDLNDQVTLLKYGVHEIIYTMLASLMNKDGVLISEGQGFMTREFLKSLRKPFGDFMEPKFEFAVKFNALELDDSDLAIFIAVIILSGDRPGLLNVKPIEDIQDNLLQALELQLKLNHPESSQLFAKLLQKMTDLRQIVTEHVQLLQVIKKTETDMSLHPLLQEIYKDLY
Sequence of human Peroxisome Proliferator-activated Receptor delta (PPARd), PPARD (gene 5467) (Q03181 whole entry, looked up, the tested form may be a part): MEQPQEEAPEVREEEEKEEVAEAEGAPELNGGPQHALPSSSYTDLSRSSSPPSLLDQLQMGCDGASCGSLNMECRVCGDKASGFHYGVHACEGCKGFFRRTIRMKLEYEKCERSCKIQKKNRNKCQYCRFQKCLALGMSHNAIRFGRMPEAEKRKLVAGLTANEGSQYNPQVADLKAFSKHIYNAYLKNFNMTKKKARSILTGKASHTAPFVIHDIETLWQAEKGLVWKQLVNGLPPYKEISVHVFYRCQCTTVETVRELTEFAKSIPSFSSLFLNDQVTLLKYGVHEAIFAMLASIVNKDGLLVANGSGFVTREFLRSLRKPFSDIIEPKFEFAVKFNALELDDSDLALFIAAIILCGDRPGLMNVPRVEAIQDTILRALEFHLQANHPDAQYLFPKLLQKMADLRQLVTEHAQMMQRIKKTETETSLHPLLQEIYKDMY
Sequence of Myc proto-oncogene protein (Homo sapiens) (P01106 whole entry, looked up, the tested form may be a part): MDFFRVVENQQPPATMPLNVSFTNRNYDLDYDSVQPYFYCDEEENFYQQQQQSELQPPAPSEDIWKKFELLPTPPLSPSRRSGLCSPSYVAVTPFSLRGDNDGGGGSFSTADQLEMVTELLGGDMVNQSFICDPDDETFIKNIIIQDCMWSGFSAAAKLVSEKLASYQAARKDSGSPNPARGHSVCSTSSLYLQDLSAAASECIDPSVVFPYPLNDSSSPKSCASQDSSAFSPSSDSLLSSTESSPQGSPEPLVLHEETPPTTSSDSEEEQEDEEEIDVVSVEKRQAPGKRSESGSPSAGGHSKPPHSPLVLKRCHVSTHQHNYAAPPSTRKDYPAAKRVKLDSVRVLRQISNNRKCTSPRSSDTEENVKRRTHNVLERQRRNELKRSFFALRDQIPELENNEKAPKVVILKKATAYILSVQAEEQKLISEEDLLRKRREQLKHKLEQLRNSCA
Sequence of human RAR-related Orphan Receptor beta (RORb), RORB (gene 6096) (Q92753 whole entry, looked up, the tested form may be a part): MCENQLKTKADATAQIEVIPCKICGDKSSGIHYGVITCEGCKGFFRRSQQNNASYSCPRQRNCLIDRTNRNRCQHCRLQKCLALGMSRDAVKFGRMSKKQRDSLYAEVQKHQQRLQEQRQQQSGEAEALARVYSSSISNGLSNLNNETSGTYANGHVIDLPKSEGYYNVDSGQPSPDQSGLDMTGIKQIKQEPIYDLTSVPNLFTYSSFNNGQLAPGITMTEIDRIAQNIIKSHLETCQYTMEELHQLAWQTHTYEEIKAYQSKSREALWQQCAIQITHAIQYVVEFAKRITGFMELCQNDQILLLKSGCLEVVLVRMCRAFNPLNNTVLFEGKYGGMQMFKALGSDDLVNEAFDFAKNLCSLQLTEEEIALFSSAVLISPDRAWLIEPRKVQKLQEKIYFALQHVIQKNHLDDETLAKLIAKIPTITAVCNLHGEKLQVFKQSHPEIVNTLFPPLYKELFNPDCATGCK

Take `CCCCCCCCC=CCCCCCCCC1=NCCN1CCO`: the outcome in [1], in assay [3], in assay [4], in [6], in [7] and in [8] was inactive. Moreover, the molecule was classed as inactive in assay [9], in assay [10] and in assay [11]. In addition, the AC50 in assay [2] was 26 µM (active); in assay [5], 21 µM (active).
For the molecule `CCCSc1ccc2nc(NC(=O)OC)[nH]c2c1`, the molecule was classed as inactive in assay [1], in [2], in assay [3], in assay [4], in assay [5] and in assay [6]. Also, the molecule was classed as inactive in assay [7] and in assay [12].
On to `NC(=S)NNC(N)=S`, for which the result in [1], in assay [2], in assay [3], in assay [4], in [5] and in assay [6] was inactive. Moreover, the result in [7], in [13], in assay [8], in assay [9] and in assay [12] was inactive.
`c1ccc(Oc2ccccc2)cc1`: the outcome in assay [1], in [2], in assay [3], in assay [4], in [5] and in [6] was inactive. The molecule was classed as inactive in assay [7], in [13], in [12] and in assay [20]. Further, the AC50 in assay [14] was 30.7 µM (active); in [15], 30.6 µM (active); in assay [16], 30.7 µM (active); in [17], 31.5 µM (active); in [18], 32.2 µM (active); in assay [19], 31.2 µM (active).
Turning to `Cc1cccc(Nc2ccccc2)c1`, the call in assay [1], in assay [2], in assay [4], in [5], in [6] and in [7] was inactive. In addition, the call in [12] was inactive. The values for the AC50 in assay [3] and in assay [9] were 70.6 µM (active) and 85.4 µM (active), respectively.
As for `Cc1c(OCC(F)(F)F)ccnc1CS(=O)c1nc2ccccc2[nH]1` (stereo unspecified), the molecule was classed as inactive in assay [1], in assay [2], in assay [4], in [5], in assay [6] and in assay [7]. In addition, the AC50 in assay [3] was 49.1 µM (active); in [9], 23.7 µM (active).
As for `C=Cc1ccncc1`, the result in [1], in assay [5], in [6], in assay [8], in assay [12] and in [11] was inactive. For the same molecule, the AC50 was 61.5 µM (active) in assay [2]; 25.1 µM (active) in assay [3]; 26.8 µM (active) in assay [4]; 25.6 µM (active) in [7]; 77.4 µM (active) in assay [9].
In the case of `Clc1cc(Cl)c(-c2c(Cl)c(Cl)cc(Cl)c2Cl)cc1Cl`, the molecule was called inactive in [1], in assay [2], in assay [4], in assay [5], in assay [7] and in assay [18]. In assay [9], the molecule was classed as inactive. Further, the AC50 in assay [3] is 26.7 µM (active); in assay [14], 10 µM (active); in assay [15], 17.1 µM (active); in assay [16], 12.9 µM (active); in assay [17], 12.5 µM (active); in assay [19] it was 16.7 µM (active). In addition, in [12], the AC50 is 4.6 µM (active).
As for `Clc1ccc(C(c2ccccc2Cl)C(Cl)Cl)cc1` (stereo unspecified), the outcome in [1], in assay [5], in assay [6] and in [7] was inactive. Also, the AC50 was 100 µM (active) in [2], 52 µM (active) in [3], 26.7 µM (active) in assay [4] and 1.92 µM (active) in assay [12].
